ClpP mod – qHTS Assay for Activators of ClpP; ATP-dependent Clp protease proteolytic subunit (Bacillus subtilis (strain 168)), P80244; purified B. subtilis ClpP, FRET peptide cleavage, 20 min; Potency, µM (highest dose often 57.5 µM); 340,000 compounds, 1.9% hits; active = well fitted falling curve with a large enough effect; inconclusive = small, poorly fitted or top-dose-only effect; inactive = no such curve, though single readings can be large or run the other way; note: the source files actives as falling curves though it sought activators and does not explain the sign; nearly all actives have a fitted effect of over 65% in size
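ClpP 10 microg/mL final, pH 8 Tris/KCl buffer with BSA, glycerol, Tween-20; compound pinned in; FRET-FV substrate; RT 20 min; Ex320/Em430; ΔFRET vs ADEP 5.8 microM, DMSO, no enzyme.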
Menin-MLL FL inh – qHTS Assay for Inhibitors Targeting the Menin-MLL Interaction in MLL Related Leukemias: Competition With Fluorescein Labeled MLL-derived Peptide | 290,000 tested, under 10 active | AID 1766, 2009 | FP activity change, % at 61.4 µM | Fluorescence polarization, fluorescein-MLL peptide displacement from menin; active = well fitted curve in the direction sought with a large enough effect in the polarisation, not every such curve was filed as active; inconclusive = small, poorly fitted or top-dose-only effect, or effect the other way, or a change in a side signal; inactive = no such curve, though single readings can be large or run the other way; the % refers to the polarisation
MLL CXXC-DNA inh – qHTS Fluorescence Polarization Assay for Inhibitors of MLL CXXC domain - DNA interaction | Histone-lysine N-methyltransferase 2A (Homo sapiens), Q03164 | MLL-CXXC / FITC-HOXA9 DNA fluorescence polarization | AID 2662, 2010 | Potency, µM (doses to about 115 µM), actives largely listed as inhibitors | 290,000 compounds, 0.037% hits; active = well fitted inhibition curve with a large enough effect in the polarisation, with a control signal flat, not every such curve was filed as active; inconclusive = small, poorly fitted or top-dose-only effect, or effect the other way, or a change in a side signal; inactive = no such curve, though single readings can be large or run the other way; the % refers to the polarisation
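Fluorescence polarization: 7 uM MLL-CXXC (stock) preincubated 5 min with compounds, then 50 nM fluorescein-HOX-A9 DNA (stock) added; 30 min ambient. Buffer 50 mM Tris-HCl pH 7.5, 50 mM NaCl, 1 mM DTT, 0.05% BSA.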
p53 reactivator – qHTS assay for re-activators of p53 using a Luc reporter. H1299 p53-A138V BP100-luciferase reporter, luminescence, 24 h. AID 504706, 2011. Potency, µM (titrated, usually from 92.2 µM), hits mostly activators. 320,000 compounds, 0.063% hits; active = well fitted activation curve with a large enough effect; inconclusive = small, poorly fitted or top-dose-only effect; inactive = no such curve, though single readings can be large or run the other way; note: nearly all actives have a fitted effect of over 45% in size
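H1299 (p53-null), stable ts p53-A138V + BP100-Luc; 1000 cells/well, Opti-MEM/10% FBS; cpd 4 pt, 1:5; 24 h, 37 deg C, 5% CO2; detection reagent 10 min RT; luminescence.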
Menin-MLL TR inh – qHTS Assay for Inhibitors Targeting the Menin-MLL Interaction in MLL Related Leukemias: Competition With Texas Red Labeled MLL-derived Mutant Peptide. Menin + Texas Red MLL mutant peptide, fluorescence polarization. Potency, µM (titrated, usually from 61.6 µM), actives largely listed as inhibitors. 270,000 compounds, 0.23% hits; active = well fitted inhibition curve with a large enough effect in the polarisation, with a control signal flat, not every such curve was filed as active; inconclusive = small, poorly fitted or top-dose-only effect, or effect the other way, or a change in a side signal; inactive = no such curve, though single readings can be large or run the other way; the % refers to the polarisation
A number is an active result; . = inactive; ? = inconclusive; / = no result shown. Only a selection was taken, and hits are over-represented in it overall.

SMILES | ClpP mod | Menin-MLL FL inh | MLL CXXC-DNA inh | p53 reactivator | Menin-MLL TR inh
Cc1[nH]c2ccccc2c1C(=O)COC(=O)c1ccccc1O | 3.5µM | / | / | ? | /
C[N+]1(CC(=O)c2ccc(Oc3ccccc3)cc2)CCOCC1 | . | / | / | / | /
COc1ccc(C(=O)N/N=C/c2cc3ccccc3[nH]c2=O)cc1 | 28µM | . | . | . | .
COc1ccccc1Oc1coc2c(CN(C)C)c(O)ccc2c1=O | 28µM | . | . | . | .
CCCCCCCNC(=O)COc1ccc2c(c1)C(=O)CC(C)(C)O2 | 28µM | . | . | . | ?
CCn1c(SCC(=O)NCc2ccco2)nnc1-c1ccc(N(C)C)cc1 | . | / | / | / | /
CCOc1ccc2cc(-c3nnc(Nc4ccc(C)cc4)s3)c(=O)oc2c1 | . | / | / | / | /
COc1ccc(NC(=O)c2oc3ccccc3c2NC(=O)c2ccco2)cc1 | . | . | . | . | .
O=C(O)CSc1nnc(-c2ccc(Cl)cc2)n1-c1ccccc1 | / | . | . | ? | .
Clc1ccc(Cn2c(/C=C/c3ccco3)nc3ccccc32)cc1 | 35µM | . | . | ? | .
CCCCCCSc1cc(-c2nc3cc(C)ccn3c2NCCCC)ccc1OC | 16µM | / | / | . | /
Cc1ccc(-c2cc(C(=O)NCCc3ccccn3)c3ccccc3n2)c(C)c1 | 28µM | . | . | . | .
NNC(=O)c1ccc(C(=O)N(c2ccccc2)c2ccccc2)cc1 | . | / | / | / | /
CCN(CC)Cc1c(O)ccc2c(=O)c(-c3ccccc3)coc12 | . | . | . | / | .
O=C(NCc1ccco1)c1cc(-c2cccs2)nc2ccccc12 | 25µM | . | . | . | .
O=C(CCCN1C(=O)c2cccc3cccc(c23)C1=O)OCC(=O)N1CCCCC1 | . | / | / | / | /
COc1ccc2c(c1)C/C(=C\c1ccc(N(C)C)cc1)C2=O | . | / | / | / | /
COc1ccc(-c2csc(NC(=O)c3cc(-c4cccs4)nc4ccccc34)n2)c(OC)c1 | . | / | . | . | /
COc1cc(OC)cc(-c2nc3cc(C)ccc3o2)c1 | 25µM | . | . | ? | .
CC1(C(=O)Nc2cccc3cccnc23)CCN1Cc1cccc2c1OCO2 (stereo not given) | 32µM | / | / | / | /
Cc1ccc(SCC(=O)NC(=O)NCc2ccccc2)c(C)c1 | 35.5µM | . | . | . | .
COc1ccc2c(c1)c1c(c(=O)n(-c3ccc(C)cc3)c(=O)n1CC(=O)N1CCCC1)n2C | . | / | / | / | /
O=S(=O)(NCc1ccc2c(c1)OCO2)c1cccc(F)c1 | 28µM | . | . | . | .
COC(=O)c1ccc(C(NC(=O)OCc2ccccc2)/C(C)=C/[C@@H](C)C(=O)NCc2nc3ccccc3s2)cc1 (stereo not given in full) | / | . | / | / | .
CCOC(=O)CCc1c(C)c2ccc(OCC(=O)OC(C)C)cc2oc1=O | ? | . | . | . | .
SMILES | ClpP mod | Menin-MLL FL inh | MLL CXXC-DNA inh | p53 reactivator | Menin-MLL TR inh
O=C(O)c1[nH]c2ccccc2c1NS(=O)(=O)c1ccc(F)cc1 | . | . | . | . | ?
Cc1ccccc1-n1nc(C)c2cc(C(=O)NCc3cccnc3)sc21 | 28µM | . | . | . | .
O=C1OCCC1N(C(=O)C1CC1)c1cccc(Cl)c1 (stereo not given) | / | . | / | / | .
CC(C)COc1ccc(-c2nnc(-c3ccncc3)o2)cc1 | 32µM | . | . | ? | .
C=CCSc1nnc(-c2sc(-c3ccccc3)nc2C)n1C | 35.5µM | . | . | . | .
CC(=O)OCC(=O)c1ccc2ccn(C(C)=O)c2c1 | 35µM | . | . | . | .
Cc1ccc(C(C)C)c(OCC(=O)Nc2cccc(-c3nc4ncccc4o3)c2)c1 | 22µM | / | / | / | /
CCN(CC)S(=O)(=O)c1ccc2nc(CCl)[nH]c2c1 | 14µM | . | . | . | .
CCOC(=O)N1CCN(CC(=O)Nc2ccc(Oc3ccccc3)cc2)CC1 | 28µM | . | . | . | /
O=c1cc(-c2ccccc2)c2ccc(O)c(CN3CCCCC3)c2o1 | . | . | . | . | .
O=C(NCCO)c1ccccc1O | 32µM | . | . | . | .
COc1ccc(NS(=O)(=O)c2ccc3oc(SC(C)C(N)=O)nc3c2)cc1 (stereo not given) | 32µM | / | . | . | /
CCN(CC)C(=O)CSC1=Nc2ccccc2C2=NC(c3ccccc3)C(=O)N12 (stereo not given) | 16µM | . | . | . | .
Cc1nn(C)c2c1c(-c1ccccc1)cc(=O)n2Cc1c(F)cccc1Cl | . | / | / | / | /
CCc1cccc2c(C(=O)COC(=O)c3nccnc3N)c[nH]c12 | 28µM | / | / | . | /
COc1ccc(CCN2CCC[C@H](CN3CCc4cc(OC)c(OC)cc4CC3=O)C2)cc1OC | / | . | / | / | .
CCOc1ccccc1Nc1nnc(SCc2nnc(-c3cc(OC)c(OC)c(OC)c3)o2)s1 | 32µM | . | . | . | .
Oc1cc2cc(-c3csc(-c4ccc(F)cc4)n3)cc3c2n1CCC3 | . | / | / | / | /
Cc1nn(C)c2c1c(-c1ccccc1)cc(=O)n2Cc1ccc(Br)cc1F | . | / | / | / | /
O=C(c1ccccc1)N1CCCCC(Sc2nnnn2-c2ccccc2)C1=O (stereo not given) | . | . | . | . | .
CCc1cc2c(CN3CCN(C)CC3)cc(=O)oc2cc1O | ? | . | . | . | .
Cc1ccc(NC(=O)COc2ccc(-c3nn(C)c(=O)c4ccccc34)cc2)c(C)c1 | . | / | / | / | /
NC(=O)SCC(=O)Nc1cccc(Cl)c1 | . | . | . | . | 22µM
Nc1c2c(nc3ccccc13)N(C1CCCCC1)CC2 | 14µM | . | . | . | .
O=C1CCCC/C1=C\Nc1ccccc1C(=O)O | 32µM | . | . | ? | .
SMILES | ClpP mod | Menin-MLL FL inh | MLL CXXC-DNA inh | p53 reactivator | Menin-MLL TR inh
COc1ccc(CCNC(=O)COc2ccc(-c3ccc(C#N)cc3)cc2)cc1 | ? | . | . | . | .
CCCCCCOc1ccc(CC(=O)O)cc1 | . | / | / | / | /
COc1cc(SC#N)ccc1N=Cc1c(C)[nH]n(-c2cccc3ccccc23)c1=O | 28.2µM | ? | . | . | .
Cc1cc(N2CCN(C)CC2)nc2ccc(NC(=O)Nc3ccc(Cl)cc3)cc12 | . | / | / | / | /
CSc1nnc(C)c(=O)n1COC(=O)COc1ccccc1F | / | . | . | . | .
COc1ccccc1N1CCN(CC(=O)c2ccc3ccn(C(C)=O)c3c2)CC1 | ? | . | . | . | .
O=C(/C=C/c1ccco1)NCC(=O)N/N=C/c1ccc(Cl)cc1 | . | . | . | . | .
